Experimental data from PubChem BioAssay AID1159580 (chemical genetic matrix, 2015).
Among all 5,500 compounds or so, about 2,000 (36%) were called active. Roughly 18% stayed inconclusive and do not appear here. No stated cut-off is given here; in the data, active means normalized growth mostly below about 0.91 (no sharp cut-off); inconclusive means no clear call, values can overlap the other calls; inactive means mostly above about 0.92. This is one part of the list.

Test: chemical genetic growth profiling, strain panel (AID 1159580);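 further: tested at 20 µM; growth read once vehicle control cultures reached saturation at 30 °C; 1 = growth at the plate median or of vehicle wells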
Conditions: growth OD

Measured: normalized growth

CCCCOc1ccc(OCCCN2CCOCC2)cc1
active: S. cerevisiae deletion strains, locus YJR075W, strain HOC1, stronger effect = lower value 0.806 | S. cerevisiae deletion strains, locus YKL190W, strain CNB1, stronger effect = lower value 0.871 | S. cerevisiae deletion strains, locus YKR001C, strain vps1, stronger effect = lower value 0.572 | S. cerevisiae deletion strains, locus YLR262C, strain YPT6 (second series), stronger effect = lower value 0.771 | S. cerevisiae deletion strains, locus YLR268W, strain sec22, stronger effect = lower value 0.873 | S. cerevisiae deletion strains, locus YLR320W, strain mms22, stronger effect = lower value 0.609 | S. cerevisiae deletion strains, locus YLR418C, strain cdc73, stronger effect = lower value 0.736 | S. cerevisiae deletion strains, locus YML032C, strain rad52, stronger effect = lower value 0.848 | S. cerevisiae deletion strains, locus YMR223W, strain ubp8, stronger effect = lower value 0.88 | S. cerevisiae deletion strains, locus YNL067W, strain RPL9B, stronger effect = lower value 0.829 | S. cerevisiae deletion strains, locus YNL071W, strain lat1, stronger effect = lower value 0.663 | S. cerevisiae deletion strains, locus YNL233W, strain BNI4, stronger effect = lower value 0.767 | S. cerevisiae deletion strains, locus YNL248C, strain rpa49, stronger effect = lower value 0.769 | S. cerevisiae deletion strains, locus YNL307C, strain MCK1, stronger effect = lower value 0.649 | S. cerevisiae deletion strains, locus YNR052C, strain pop2, stronger effect = lower value 0.83 | S. cerevisiae deletion strains, locus YOL006C, strain TOP1, stronger effect = lower value 0.239 | S. cerevisiae deletion strains, locus YOR001W, strain rrp6, stronger effect = lower value 0.8 | S. cerevisiae deletion strains, locus YOR070C, strain gyp1, stronger effect = lower value 0.632 | S. cerevisiae deletion strains, locus YOR184W, strain ser1, stronger effect = lower value 0.742 | S. cerevisiae deletion strains, locus YOR270C, strain vph1, stronger effect = lower value 0.41 | S. cerevisiae deletion strains, locus YPL051W, strain arl3, stronger effect = lower value 0.873 | S. cerevisiae deletion strains, locus YPR163C, strain tif3, stronger effect = lower value 0.765 | S. cerevisiae deletion strains, strain wtn01, stronger effect = lower value 0.856 | S. cerevisiae strains, strain wild type, stronger effect = lower value 0.895
inactive: S. cerevisiae deletion strains, locus YKL009W, strain mrt4, stronger effect = lower value 1 | S. cerevisiae deletion strains, locus YKL068W, stronger effect = lower value 0.998 | S. cerevisiae deletion strains, locus YKL085W, strain MDH1 (second series), stronger effect = lower value 0.997 | S. cerevisiae deletion strains, locus YKL085W, strain MDH1, stronger effect = lower value 0.997 | S. cerevisiae deletion strains, locus YKL160W, strain elf1, stronger effect = lower value 0.914 | S. cerevisiae deletion strains, locus YKR026C, strain gcn3, stronger effect = lower value 0.985 | S. cerevisiae deletion strains, locus YKR091W, strain srl3, stronger effect = lower value 0.992 | S. cerevisiae deletion strains, locus YLL001W, strain dnm1, stronger effect = lower value 0.944 | S. cerevisiae deletion strains, locus YLL026W, stronger effect = lower value 0.98 | S. cerevisiae deletion strains, locus YLL041C, strain sdh2, stronger effect = lower value 0.958 | S. cerevisiae deletion strains, locus YLR027C, strain aat2, stronger effect = lower value 0.977 | S. cerevisiae deletion strains, locus YLR039C, strain RIC1, stronger effect = lower value 1.22 | S. cerevisiae deletion strains, locus YLR058C, strain SHM2, stronger effect = lower value 0.908 | S. cerevisiae deletion strains, locus YLR102C, strain apc9, stronger effect = lower value 0.989 | S. cerevisiae deletion strains, locus YLR113W, strain HOG1, stronger effect = lower value 1.03 | S. cerevisiae deletion strains, locus YLR221C, strain rsa3, stronger effect = lower value 0.919 | S. cerevisiae deletion strains, locus YLR258W, strain gsy2, stronger effect = lower value 0.946 | S. cerevisiae deletion strains, locus YLR262C, strain YPT6, stronger effect = lower value 1.16 | S. cerevisiae deletion strains, locus YLR330W, strain CHS5, stronger effect = lower value 0.969 | S. cerevisiae deletion strains, locus YLR342W, strain FKS1 (second series), stronger effect = lower value 0.87 | S. cerevisiae deletion strains, locus YLR342W, strain FKS1, stronger effect = lower value 0.985 | S. cerevisiae deletion strains, locus YLR357W, strain rsc2, stronger effect = lower value 1.08 | S. cerevisiae deletion strains, locus YLR370C, strain arc18, stronger effect = lower value 0.986 | S. cerevisiae deletion strains, locus YLR371W, strain rom2, stronger effect = lower value 0.965 | S. cerevisiae deletion strains, locus YLR384C, strain iki3, stronger effect = lower value 0.934 | S. cerevisiae deletion strains, locus YML016C, strain PPZ1, stronger effect = lower value 0.985 | S. cerevisiae deletion strains, locus YML120C, strain ndi1, stronger effect = lower value 1.01 | S. cerevisiae deletion strains, locus YML124C, strain tub3, stronger effect = lower value 0.997 | S. cerevisiae deletion strains, locus YMR058W, strain fet3, stronger effect = lower value 0.927 | S. cerevisiae deletion strains, locus YMR078C, strain ctf18, stronger effect = lower value 0.975 | S. cerevisiae deletion strains, locus YMR125W, strain sto1, stronger effect = lower value 0.973 | S. cerevisiae deletion strains, locus YMR129W, stronger effect = lower value 1 | S. cerevisiae deletion strains, locus YMR205C, strain PFK2, stronger effect = lower value 0.897 | S. cerevisiae deletion strains, locus YMR231W, strain pep5, stronger effect = lower value 0.967 | S. cerevisiae deletion strains, locus YMR263W, strain SAP30, stronger effect = lower value 0.946 | S. cerevisiae deletion strains, locus YMR307W, strain GAS1, stronger effect = lower value 1 | S. cerevisiae deletion strains, locus YNL128W, strain TEP1, stronger effect = lower value 0.986 | S. cerevisiae deletion strains, locus YNL153C, strain GIM3, stronger effect = lower value 0.903 | S. cerevisiae deletion strains, locus YNL183C, strain NPR1, stronger effect = lower value 0.917 | S. cerevisiae deletion strains, locus YNL209W, strain ssb2, stronger effect = lower value 0.965 | S. cerevisiae deletion strains, locus YNL250W, strain rad50, stronger effect = lower value 0.963 | S. cerevisiae deletion strains, locus YNL271C, strain bni1, stronger effect = lower value 0.966 | S. cerevisiae deletion strains, locus YNL298W, strain CLA4, stronger effect = lower value 0.975 | S. cerevisiae deletion strains, locus YNL322C, strain KRE1 (second series), stronger effect = lower value 1.02 | S. cerevisiae deletion strains, locus YNL322C, strain KRE1, stronger effect = lower value 0.977 | S. cerevisiae deletion strains, locus YNR049C, strain mso1, stronger effect = lower value 0.978 | S. cerevisiae deletion strains, locus YOL012C, strain htz1 1.06 | S. cerevisiae deletion strains, locus YOL147C, strain pex11, stronger effect = lower value 0.962 | S. cerevisiae deletion strains, locus YOR061W, strain CKA2, stronger effect = lower value 0.987 | S. cerevisiae deletion strains, locus YOR069W, strain VPS5, stronger effect = lower value 0.995 | S. cerevisiae deletion strains, locus YOR080W, strain dia2, stronger effect = lower value 0.985 | S. cerevisiae deletion strains, locus YOR083W, strain WHI5, stronger effect = lower value 0.931 | S. cerevisiae deletion strains, locus YOR106W, strain vam3, stronger effect = lower value 0.875 | S. cerevisiae deletion strains, locus YOR136W, strain idh2, stronger effect = lower value 0.962 | S. cerevisiae deletion strains, locus YOR144C, strain elg1, stronger effect = lower value 0.994 | S. cerevisiae deletion strains, locus YOR231W, strain MKK1, stronger effect = lower value 0.984 | S. cerevisiae deletion strains, locus YOR265W, strain rbl2, stronger effect = lower value 0.967 | S. cerevisiae deletion strains, locus YOR290C, strain snf2, stronger effect = lower value 0.917 | S. cerevisiae deletion strains, locus YOR316C, strain cot1, stronger effect = lower value 0.99 | S. cerevisiae deletion strains, locus YPL055C, strain LGE1, stronger effect = lower value 0.857 | S. cerevisiae deletion strains, locus YPL078C, strain atp4, stronger effect = lower value 0.941 | S. cerevisiae deletion strains, locus YPL106C, strain sse1, stronger effect = lower value 1.09 | S. cerevisiae deletion strains, locus YPL240C, strain hsp82, stronger effect = lower value 0.982 | S. cerevisiae deletion strains, locus YPL241C, strain CIN2, stronger effect = lower value 0.992 | S. cerevisiae deletion strains, locus YPL256C, strain CLN2, stronger effect = lower value 1.02 | S. cerevisiae deletion strains, locus YPR119W, strain clb2, stronger effect = lower value 1.01 | S. cerevisiae deletion strains, locus YPR141C, strain kar3, stronger effect = lower value 0.984 | S. cerevisiae deletion strains, locus YPR167C, strain met16, stronger effect = lower value 0.977
